Inconclusive results are not listed. Activity calls are given as the source filed them. Unless noted, calls come from the whole dose curve; as a rule, active = well fitted curve in the direction sought with a large enough effect in the repeat runs; inconclusive = weak or mixed curves; inactive = no such curve, though single readings can be large; an effect the other way counts as inactive or inconclusive.
Key:
[1] = qHTS assay to identify small molecule antagonists of the estrogen related receptor (ERR) signaling pathway from Tox21 library - cell viability counter screen (AID 1224834); note: nearly all actives have a fitted effect of over 30% in size
In short: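 ERR cells, 2,000/well; 6 h settle at 37 C/5% CO2; pin-tool compound transfer in DMSO; 17.5 h at 37 C; CellTiter-Fluor, 30 min; fluorescence intensity.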

[2] = biological target: Luciferin 4-monooxygenase (Photinus pyralis) (UniProt P08659); test: qHTS assay to identify small molecule inhibitors of firefly luciferase (AID 1224835); note: nearly all actives have a fitted effect of over 25% in size; note: potency is the fitted concentration of half-maximal effect; for activity change, negative = inhibition: series mostly up to about 120 µM
In short: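 Quantitative HTS format; KM concentrations of both substrates. Purified P. pyralis FLuc activity quantified from luminescence images.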

[3] = qHTS assay to identify small molecule agonists of the constitutive androstane receptor (CAR) signaling pathway - cell viability counter screen (AID 1224836); note: series mostly up to about 92 µM; nearly all actives have a fitted effect of over 45% in size
In short: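 Fluorescence from CellTiter-Fluor indicates live cells after 23 h exposure. The human hepatoma line expresses hCAR and a CYP2B6-2.2kb reporter. Incubation medium contains 0.75 uM PK11195 (final).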

[4] = qHTS assay to identify small molecule antagonists of the constitutive androstane receptor (CAR) signaling pathway - cell viability counter screen (AID 1224837); note: series mostly up to about 92 µM; nearly all actives have a fitted effect of over 45% in size
In short: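 Viability was measured with CellTiter-Fluor in a HepG2 line carrying stably transfected hCAR and a CYP2B6-2.2kb construct. Cells were exposed for 23 hr at 37 C to 15 compound concentrations with 50 nM CITCO as agonist.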

[5] = biological target: Nuclear receptor subfamily 1 group I member 3 (Homo sapiens) (UniProt Q14994); test: qHTS assay to identify small molecule antagonists of the constitutive androstane receptor (CAR) signaling pathway (AID 1224838);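 note: HepG2 cells stably expressing hCAR with CYP2B6 luciferase reporter stimulated by CITCO; nearly all actives have a fitted effect of over 40% in size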
In short: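 Antagonist mode used CITCO at a final 50 nM to activate CAR in human hepatoma HepG2 cells carrying stable hCAR and a 2.2 kb CYP2B6 promoter-luciferase construct. Compounds were tested at 15 concentrations over 24 h, with luminescence as the end point.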

[6] = biological target: Nuclear receptor subfamily 1 group I member 3 (Homo sapiens) (UniProt Q14994); test: qHTS assay to identify small molecule agonists of the constitutive androstane receptor (CAR) signaling pathway (AID 1224839); note: nearly all actives have a fitted effect of over 15% in size; note: potency is the fitted concentration of half-maximal effect; for activation: series mostly up to about 92 µM
In short: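 Stable hCAR/CYP2B6-2.2kb HepG2 line in DMEM with 10% FBS; compounds (15 concentrations) and 0.75 uM PK11195 final, 24 h at 37 C/5% CO2, then ONE-Glo luminescence after 30 min.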

[7] = qHTS assay to identify small molecule antagonists of the estrogen related receptor signaling pathway with the pleiotropic PPARgamma coactivator (PGC) from Tox21 10K library - cell viability counter screen (AID 1224840; active = well fitted cell-killing curve with a large enough effect in the repeat runs, not every such curve was filed as active; note: nearly all actives have a fitted effect of over 40% in size)
In short: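 Multiplexed viability counter screen in the PGC/ERR cell line: cells treated with DMSO-dissolved compounds for 17.5 hours at 37 C, then viability measured as CellTiter-Fluor fluorescence.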

[8] = qHTS assay to identify small molecule antagonists of the estrogen related receptor signaling pathway with the pleiotropic PPARgamma coactivator (PGC) from Tox21 10K library (AID 1224841; call rule not given here; note: series mostly up to about 92 µM; actives are mostly falling curves and most rising ones were filed inactive; nearly all actives have a fitted effect of over 50% in size)
In short: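 Steps: plate 2,000 PGC/ERR cells per well; incubate 6 h at 37 C with 5% CO2; transfer compounds from DMSO stocks by pin tool; incubate 18 h at 37 C; add One-Glo; measure luminescence 30 min later.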

[9] = qHTS assay to identify small molecule agonists of the estrogen related receptor signaling pathway with the pleiotropic PPARgamma coactivator (PGC) from Tox21 10K library (AID 1224842); note: nearly all actives have a fitted effect of over 15% in size; note: potency is the fitted concentration of half-maximal effect
In short: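 PGC/ERR reporter cells (NTP line) were seeded 2,000 per well, rested 6 h at 37 C/5% CO2, then pin-dosed with compounds in DMSO for 18 h at 37 C; luciferase read by One-Glo luminescence after 30 min at room temperature.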

[10] = biological target: Thyrotropin receptor (Homo sapiens) (UniProt P16473); test: qHTS assay to identify small molecule agonists of the thyroid stimulating hormone receptor (TSHR) signaling pathway (AID 1224843; calls by dose curve; note: nearly all actives have a fitted effect of over 45% in size)
In short: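 Using 15 concentrations per compound in triplicate, cAMP production was monitored in TSHR-HEK293 cells after 30 min compound incubation at RT; HTRF reagents followed, with fluorescence intensity recorded after 1 h.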
% is set by controls: 0 for no effect and ±100 for the full control effect.

Nuclear receptor subfamily 1 group I member 3 (Homo sapiens), sequence (Q14994 whole entry, looked up): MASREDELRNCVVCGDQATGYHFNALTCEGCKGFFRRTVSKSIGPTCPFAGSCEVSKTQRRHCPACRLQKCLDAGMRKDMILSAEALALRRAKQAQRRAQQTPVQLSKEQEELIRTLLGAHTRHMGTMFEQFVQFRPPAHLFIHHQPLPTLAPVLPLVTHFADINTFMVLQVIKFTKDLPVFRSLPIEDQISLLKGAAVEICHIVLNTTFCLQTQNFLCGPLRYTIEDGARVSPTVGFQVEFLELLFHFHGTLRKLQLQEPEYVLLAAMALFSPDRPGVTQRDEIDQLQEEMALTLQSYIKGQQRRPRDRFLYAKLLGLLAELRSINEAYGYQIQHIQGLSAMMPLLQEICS
Thyrotropin receptor (Homo sapiens), sequence (P16473 whole entry, looked up): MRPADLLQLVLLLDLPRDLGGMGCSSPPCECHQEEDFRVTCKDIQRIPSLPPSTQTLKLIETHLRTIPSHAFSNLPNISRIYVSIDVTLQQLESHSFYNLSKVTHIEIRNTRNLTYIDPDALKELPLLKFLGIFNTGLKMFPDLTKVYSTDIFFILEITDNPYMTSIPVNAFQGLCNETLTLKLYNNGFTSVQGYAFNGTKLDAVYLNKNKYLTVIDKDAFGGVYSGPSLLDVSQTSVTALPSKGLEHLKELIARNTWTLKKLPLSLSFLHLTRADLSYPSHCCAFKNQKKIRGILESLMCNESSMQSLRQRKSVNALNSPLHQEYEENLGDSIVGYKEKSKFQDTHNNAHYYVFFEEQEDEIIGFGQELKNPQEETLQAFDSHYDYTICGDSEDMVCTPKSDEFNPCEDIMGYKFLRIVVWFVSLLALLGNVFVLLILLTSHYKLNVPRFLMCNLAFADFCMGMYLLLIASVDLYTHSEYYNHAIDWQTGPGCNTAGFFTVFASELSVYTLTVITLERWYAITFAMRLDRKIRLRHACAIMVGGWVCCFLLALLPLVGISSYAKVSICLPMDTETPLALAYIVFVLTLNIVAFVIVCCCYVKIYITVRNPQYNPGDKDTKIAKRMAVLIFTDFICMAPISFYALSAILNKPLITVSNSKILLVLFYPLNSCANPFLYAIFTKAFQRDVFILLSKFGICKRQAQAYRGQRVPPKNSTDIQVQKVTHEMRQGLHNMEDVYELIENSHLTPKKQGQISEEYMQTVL
Luciferin 4-monooxygenase (Photinus pyralis), sequence (P08659 whole entry, looked up): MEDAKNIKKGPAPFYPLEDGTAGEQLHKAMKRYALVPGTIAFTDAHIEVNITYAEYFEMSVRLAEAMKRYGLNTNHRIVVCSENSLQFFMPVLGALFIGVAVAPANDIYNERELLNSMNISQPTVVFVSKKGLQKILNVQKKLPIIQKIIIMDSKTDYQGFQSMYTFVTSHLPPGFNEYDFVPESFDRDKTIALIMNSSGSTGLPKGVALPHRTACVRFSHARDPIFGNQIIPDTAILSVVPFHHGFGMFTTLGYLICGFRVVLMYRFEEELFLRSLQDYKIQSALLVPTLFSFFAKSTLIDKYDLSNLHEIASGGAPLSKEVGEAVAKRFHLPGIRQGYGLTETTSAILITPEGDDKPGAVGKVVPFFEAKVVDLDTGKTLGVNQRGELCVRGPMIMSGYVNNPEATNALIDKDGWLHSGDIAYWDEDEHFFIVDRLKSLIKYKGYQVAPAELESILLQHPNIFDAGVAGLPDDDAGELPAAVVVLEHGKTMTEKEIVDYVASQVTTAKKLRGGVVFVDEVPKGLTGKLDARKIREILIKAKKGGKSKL

CC1(C)S[C@@H]2[C@H](NC(=O)C(C(=O)O)c3ccccc3)C(=O)N2[C@H]1C(=O)O (stereo partly specified)
inactive: Potency [1] | Potency [2] | Potency [3] | Potency [4] | Potency [5] | Potency [6] | Potency [7] | Potency [8] | Potency [9]

O=S(=O)(O)C(F)(F)F
inactive: Potency [1] | Potency [2] | Potency [3] | Potency [4] | Potency [5] | Potency [6] | Potency [7] | Potency [8] | Potency [9] | Potency [10]

CCOc1ccc(OCC)c(Cl)c1
inactive: Potency [1] | Potency [2] | Potency [3] | Potency [4] | Potency [5] | Potency [6] | Potency [7] | Potency [8] | Potency [9] | Potency [10]

COC(C)CCO (stereo unspecified)
inactive: Potency [1] | Potency [2] | Potency [3] | Potency [4] | Potency [5] | Potency [6] | Potency [7] | Potency [10]

C=Cc1ccccc1
inactive: Potency [1] | Potency [2] | Potency [3] | Potency [4] | Potency [5] | Potency [6] | Potency [7]

CCOc1ccc2nc(N)sc2c1
inactive: Potency [1] | Potency [3] | Potency [4] | Potency [5] | Potency [7] | Potency [8] | Potency [10]
active: Potency [2] 19.9 µM | Potency [6] 21.5 µM | Potency [9] 27.1 µM

CC(C)CC(=O)OCc1ccccc1
inactive: Potency [1] | Potency [2] | Potency [3] | Potency [4] | Potency [5] | Potency [6] | Potency [7]

FC(F)(F)C(Cl)(Cl)Cl
inactive: Potency [1] | Potency [2] | Potency [3] | Potency [4] | Potency [5] | Potency [6] | Potency [7]

CC(C)=CCC[C@](C)(O)[C@@H]1CC=C(C)CC1
inactive: Potency [1] | Potency [2] | Potency [3] | Potency [4] | Potency [5] | Potency [6] | Potency [7]

Nc1ccc2ccccc2c1S(=O)(=O)O
inactive: Potency [1] | Potency [3] | Potency [4] | Potency [5] | Potency [7]
active: Potency [2] 32.4 µM | Potency [6] 22.1 µM

O=Cc1ccc(F)c(Br)c1
inactive: Potency [1] | Potency [2] | Potency [3] | Potency [4] | Potency [5] | Potency [6] | Potency [7]

OCCN(CCO)CCN(CCO)CCO
inactive: Potency [1] | Potency [2] | Potency [3] | Potency [4] | Potency [5] | Potency [6] | Potency [7] | Potency [8] | Potency [9] | Potency [10]

Cc1cc(S(=O)(=O)O)c(N)cc1Cl
inactive: Potency [1] | Potency [2] | Potency [3] | Potency [4] | Potency [5] | Potency [6] | Potency [7]

O=C(O)CN(CCN(CC(=O)O)CC(=O)O)CCN(CC(=O)O)CC(=O)O
inactive: viability change, negative = cytotoxic [1] 4.74% [at 19 µM] | activity change, negative = inhibition [2] 2.77% [at 23.6 µM] | viability change, negative = cytotoxic [3] -25% [at 19 µM] | activity change, negative = cytotoxicity [4] -28.8% [at 19 µM] | activity, negative = inhibition [5] -23.7% [at 19 µM] | activation [6] -1.04% [at 19 µM] | viability change, negative = cytotoxic [7] 0.226% [at 19 µM] | activity, negative = inhibition [8] 0.933% [at 19 µM] | activation [9] 0.186% [at 19 µM]

CCCCNCCCC
inactive: Potency [1] | Potency [2] | Potency [3] | Potency [4] | Potency [5] | Potency [6] | Potency [7] | Potency [8] | Potency [9]

COc1nc(C)nc(NC(=O)NS(=O)(=O)c2ccccc2OCCCl)n1
inactive: Potency [1] | Potency [2] | Potency [3] | Potency [4] | Potency [5] | Potency [6] | Potency [7] | Potency [8] | Potency [9]

CCCC(CCC)(C(=O)OCC)C(=O)OCC
inactive: Potency [1] | Potency [2] | Potency [3] | Potency [4] | Potency [5] | Potency [6] | Potency [7] | Potency [10]

CCCCCCCCCC#N
inactive: Potency [1] | Potency [2] | Potency [3] | Potency [4] | Potency [5] | Potency [6] | Potency [7] | Potency [8] | Potency [9] | Potency [10]

O=C(CCCl)NCc1ccccc1
inactive: Potency [1] | Potency [2] | Potency [3] | Potency [4] | Potency [5] | Potency [6] | Potency [7] | Potency [8] | Potency [9]

OC[C@H]1O[C@@H](O[C@H]2[C@H](O)[C@@H](O)[C@H](O)O[C@@H]2CO)[C@H](O)[C@@H](O)[C@H]1O
inactive: Potency [1] | Potency [2] | Potency [3] | Potency [4] | Potency [5] | Potency [6] | Potency [7] | Potency [8] | Potency [9] | Potency [10]

CCCCC1CCC(=O)O1 (stereo unspecified)
inactive: Potency [1] | Potency [2] | Potency [3] | Potency [4] | Potency [5] | Potency [6] | Potency [7] | Potency [8] | Potency [9] | Potency [10]

CO[Si](C)(C)OC
inactive: Potency [1] | Potency [2] | Potency [3] | Potency [4] | Potency [5] | Potency [6] | Potency [7] | Potency [8] | Potency [9] | Potency [10]

O=C(O[C@@H](C(=O)O)[C@@H](OC(=O)c1ccccc1)C(=O)O)c1ccccc1
inactive: Potency [1] | Potency [2] | Potency [3] | Potency [4] | Potency [5] | Potency [6] | Potency [7] | Potency [9]

CCCCN1C[C@H](O)[C@@H](O)[C@H](O)[C@H]1CO
inactive: Potency [1] | Potency [2] | Potency [3] | Potency [4] | Potency [5] | Potency [6] | Potency [7] | Potency [10]

CCOC(=O)c1cc(=O)c2c(OCC(COc3cccc4oc(C(=O)OCC)cc(=O)c34)OC(=O)[C@@H](N)CCCCN)cccc2o1
inactive: Potency [1] | Potency [2] | Potency [3] | Potency [4] | Potency [5] | Potency [6] | Potency [7] | Potency [8] | Potency [9] | Potency [10]
